Only some compounds are listed: those with a hit (about 0.98% of all), similar ones and a draw of the others.
RTF Ca sens inh: cardiac RTF calcium desensitization | P19429+P45379 | IANBD-labeled cardiac RTF, Ca2+ fluorescence | inhibition, % at 7.15 µM | 340,000 tested, 0.12% active | AID 493244;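 active means inhibition above the mean inhibition of all tested compounds plus 3 SD, cut at about 17% in these data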;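 further: assay run at fixed EC70 calcium of 1.6 mM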
RTF Ca sens act: increases calcium sensitivity of human cardiac regulated thin filaments; P19429+P45379; IANBD-labeled TnC RTF fluorescence at EC20 calcium; 0% EC20 calcium, 100% full calcium; activation, % at 7.2 µM; 340,000 tested, 0.24% active;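 active means activation above the mean over all tested compounds plus 3 SD, cut at about 30% in these data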;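 further: rise in fluorescence read as greater calcium sensitivity of cardiac thin filaments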
EBV gp42 inh: EBV gp42 inhibition. Q1HVG2. Fluorescence polarization binding assay, mP read-out. inhibition, % (tested at 21.74 µM). 220,000 tested, 0.42% active. AID 1085; in the data active means inhibition above about 50%
LANA DNA inh: KSHV C-LANA DNA binding inhibition. MBP-C-LANA/FAM-LBS DNA binding, fluorescence polarization. inhibition, % at 9 µM. 340,000 tested, 0.078% active;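 active means highest replicate inhibition at or above 60% at 9 µM, even if other replicates fall short; inactive means all replicates below 60% inhibition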;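 further: 0% = neutral control wells and 100% = 4 µM acridine orange control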
Keap1-Nrf2 PPI: disrupts human Keap1 binding to Nrf2 peptide | Keap1 Kelch-Nrf2 peptide fluorescence polarization, 1536-well | inhibition, % at 9.4 µM | 340,000 tested, 0.15% active; in the data active means inhibition above about 12%;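 further: human Keap1 Kelch domain with fluorescein labeled Nrf2 9mer peptide probe; 0% = neutral control wells and 100% = peptide positive control; higher means more block of Keap1 binding to Nrf2 peptide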
Target sequence (Q14145 whole entry, looked up, the tested form may be a part): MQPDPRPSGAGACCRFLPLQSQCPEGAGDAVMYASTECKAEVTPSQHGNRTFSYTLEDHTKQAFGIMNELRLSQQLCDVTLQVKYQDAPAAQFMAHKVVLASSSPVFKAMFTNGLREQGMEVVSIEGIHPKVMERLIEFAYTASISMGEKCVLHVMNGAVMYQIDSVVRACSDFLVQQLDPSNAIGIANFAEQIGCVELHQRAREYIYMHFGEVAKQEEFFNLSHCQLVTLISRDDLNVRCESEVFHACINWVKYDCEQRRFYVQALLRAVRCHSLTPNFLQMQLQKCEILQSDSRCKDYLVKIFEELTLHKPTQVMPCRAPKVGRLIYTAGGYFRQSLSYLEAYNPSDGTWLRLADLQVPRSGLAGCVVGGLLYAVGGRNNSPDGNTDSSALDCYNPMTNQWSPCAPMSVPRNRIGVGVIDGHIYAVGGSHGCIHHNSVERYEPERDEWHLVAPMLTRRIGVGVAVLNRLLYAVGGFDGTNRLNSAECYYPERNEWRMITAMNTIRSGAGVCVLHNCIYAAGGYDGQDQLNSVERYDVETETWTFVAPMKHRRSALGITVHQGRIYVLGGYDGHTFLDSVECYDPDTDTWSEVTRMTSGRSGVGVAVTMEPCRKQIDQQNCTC
eLon inh: inhibits E. coli Lon protease; P0A9M0; purified E. coli Lon protease, fluorescence polarization; inhibition, % at 7.94 µM; 360,000 tested, 0.42% active; in the data active means inhibition above about 13%, passing the limit was not always enough;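 further: 0% = enzyme with probe and DMSO and 100% = no enzyme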
eLon confirm: E. coli Lon inhibition confirmation; 1,400 tested, 31% active; purified E. coli Lon, fluorescence polarization; AID 602230; inhibition, % at 7.94 µM; shares compounds with eLon inh; in the data active means inhibition above about 16%;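 further: 0% = enzyme with probe and DMSO and 100% = no enzyme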
* hit, by the source's call; nt = no result shown; + = active, no number.

SMILES	RTF Ca sens inh	RTF Ca sens act	EBV gp42 inh	LANA DNA inh	Keap1-Nrf2 PPI	eLon inh	eLon confirm
COc1cc(C=NCc2ccccc2)ccc1O	nt	nt	nt	nt	nt	6	nt
CC1(C(=O)NS(=O)(=O)C2CC2)CCN(C(=O)c2ccc(F)c(Cl)c2)C1 (configuration not stated)	nt	nt	nt	nt	nt	3	nt
CCc1cccc(NC(=O)CCCn2nc(CC)n3c(cc4occc43)c2=O)c1	-14	5	nt	-2	-7	29*	-5
Cc1oc(/N=C/c2ccc(O)cc2O)c(C#N)c1C	-6	1	46	8	-1	14*	-170
COc1ccc(OC)c(/C=C2\Oc3cc(OCC(=O)N4CCC[C@H]4C(=O)O)ccc3C2=O)c1	-8	7	nt	-2	0	-13	nt
CN=c1scc(C)n1/N=C/c1ccc(O)c(O)c1O	-6	-1	-12	-2	-10	12	nt
Cn1c(N)c(C(=O)COC(=O)/C=C/c2cccc(Cl)c2)c(=O)n(C)c1=O	-4	-1	nt	0	2	-2	nt
O=C1C(=O)N(CCCn2ccnc2)C(c2ccc([N+](=O)[O-])cc2)/C1=C(\O)c1ccc2c(c1)OCCO2 (configuration not stated)	-4	2	nt	0	-3	-6	nt
N#Cc1c(N2CCN(c3ccc([N+](=O)[O-])cc3)CC2)[n+](=O)c2ccc(Cl)cc2n1[O-]	-27	14	nt	-1	-4	134*	43*
CC(C)(C)c1ccc(C(=O)NCc2nnc(SCC(=O)NCC3CCCO3)o2)cc1 (configuration not stated)	-5	-4	nt	1	-3	-10	nt
COC(=O)c1cc2c(C)cc3ccc(C)cn3c-2c1C(=O)OC	-12	12	88*	9	4	40*	78*
COC(=O)c1cc2c(s1)-c1cc(F)ccc1OC2	3	-4	0	nt	-1	16*	-9
CC(=O)c1ccc(NC(=O)c2cccc(N3C(=O)c4ccccc4C3=O)c2)cc1	3	-5	nt	0	-1	4	nt
COC(CNC(=O)c1cccnc1)OC	-11	5	2	2	-3	0	nt
CCn1cc(C(=O)NCc2ccco2)c(=O)c2cc(S(=O)(=O)N3CCCCCC3)ccc21	-8	6	-1	-1	0	1	nt
CC(C)Nc1nc(Nc2ccc(Cl)cc2F)c2sccc2n1	nt	nt	nt	nt	nt	8	nt
Cc1nnc(SCC(=O)NCC2CCCO2)n1Cc1ccccc1 (configuration not stated)	-7	1	nt	-2	2	3	nt
Cc1cccc(NC(=O)NCC(F)(F)F)n1	-4	-1	-10	0	-1	27*	14
Cc1cc2cc(CNS(=O)(=O)c3ccccc3)ccc2n1C	-7	-2	4	-2	2	31*	20*
Cc1nc2ccc(C(=O)NCCCN3CCCC3=O)cn2c1N(C)C(=O)CCc1ccccc1	nt	nt	nt	nt	nt	4	nt
COc1ccc(NC(=O)C2(C)Cc3c(-c4cccc(NC(C)=O)c4)ccnc3O2)cn1 (configuration not stated)	nt	nt	nt	nt	nt	28*	2
Cc1cccc(-c2cccc(NC(=O)C3CCCN(C(=O)c4csc(C)n4)C3)c2)c1 (configuration not stated)	-7	0	nt	-1	-1	79*	6
COc1cc(CCC(=O)OCC(=O)Nc2c(Cl)cccc2Cl)cc(OC)c1OC	-6	-1	nt	0	-3	-8	nt
COc1ccc(SC[C@H](Cc2ccccc2)N2CC[C@@H](C(C)(C)C)CCC2=O)cc1	-2	-1	nt	0	-5	3	nt
OC(C#Cc1ccccn1)c1cccs1 (configuration not stated)	7	8	1	7	-4	30*	5
SMILES	RTF Ca sens inh	RTF Ca sens act	EBV gp42 inh	LANA DNA inh	Keap1-Nrf2 PPI	eLon inh	eLon confirm
CC(=O)c1cccc(Nc2c3c(nc4ccccc24)CCC3)c1	-6	2	nt	-2	2	-3	nt
Nc1c(NCc2ccccc2)c(=O)[nH]c(=O)n1Cc1ccccc1	-14	0	7	17	7	15*	16
COc1ccc(NC(=O)Nc2sc(NS(=O)(=O)c3ccccc3)nc2C)cc1	0	13	-6	0	-5	14*	-3
Cc1c2ccccc2nc2c(F)c(NCCO)c(F)c(F)c12	-36	42*	187*	12	-2	50*	+
CCN(C(=O)COC(=O)C(c1ccccc1)c1ccccc1)c1c(N)n(Cc2ccccc2)c(=O)[nH]c1=O	0	9	nt	1	-6	25*	-2
CSCC(C)N1CCC(Oc2cccc(C(=O)NCc3ccccn3)c2)CC1 (configuration not stated)	-13	4	nt	9	5	17*	-319
Cn1c(SCC(=O)NCC2CCCO2)nc2c(c1=O)SCC2 (configuration not stated)	-9	6	nt	0	1	52*	1
COc1ccc(CCNC(=O)CN2C(=O)CSc3ccc(S(=O)(=O)N4CCOCC4)cc32)cc1OC	-5	-4	nt	2	-1	1	nt
CCCNC(=O)C1(C)CCN(C(=O)c2ccc(OC)cc2OC)C1 (configuration not stated)	nt	nt	nt	nt	nt	-8	nt
O=C(NCCc1ccc2c(c1)OCCO2)c1ccccn1	11	4	nt	0	2	0	nt
COc1ccc(/C=N/N=C2/NC(=O)CC(C(=O)O)S2)cc1 (configuration not stated)	2	3	0	1	7	-12	nt
CC(NC(=O)c1ccco1)C1CCCO1 (configuration not stated)	-5	6	-9	1	-3	-2	nt
c1ccc(Nc2cccc3ccccc23)cc1	-6	10	nt	2	-1	4	nt
O=C1NC(=S)CN1c1ccccc1	0	2	3	0	-2	33*	16
Cc1cccc(NC(=O)Nc2ccccc2)n1	12	-7	nt	-2	0	10	nt
C=CCn1c(O)c(N=NC(=O)CNC(=O)/C=C/c2ccc(OC)cc2)c2ccccc21	1	2	-10	-1	-1	-5	nt
CN=C1S/C(=C\c2ccc(SC)cc2)C(=O)N1C	-8	-7	nt	2	-2	1	nt
O=C(CN1CCN(c2ccc(O)cc2)CC1)Nc1ccc(S(=O)(=O)N2CCCC2)cc1	-9	1	nt	6	2	-1	nt
O=C1CN(C(=O)c2ccccc2F)C(c2ccccc2)c2cc(F)ccc2N1 (configuration not stated)	-3	0	nt	-1	3	18*	-10

Source: PubChem BioAssay (several laboratories)
